According to PubChem BioAssay (NCATS):
Results filed as inconclusive are left out. Active and inactive are the calls of the source. Calls come from the whole dose curve; as a rule, active = well fitted curve in the direction sought with a large enough effect; inconclusive = small, poorly fitted or top-dose-only effect, or another doubt; inactive = no such curve, though single readings can be large; an effect the other way counts as inactive or inconclusive.

Tests used:
[1] = biological target: ATP-dependent 6-phosphofructokinase (Trypanosoma brucei brucei) (UniProt O15648); assay: qHTS Assay to Find Inhibitors of T. brucei phosphofructokinase: hit validation (AID 492961);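 note: luminescence reports ADP formed as PFK phosphorylates fructose-6-phosphate with ATP; % is set by controls: 0 for no effect and ±100 for the full control effect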
Sequence of ATP-dependent 6-phosphofructokinase (Trypanosoma brucei brucei) (O15648 whole entry, looked up): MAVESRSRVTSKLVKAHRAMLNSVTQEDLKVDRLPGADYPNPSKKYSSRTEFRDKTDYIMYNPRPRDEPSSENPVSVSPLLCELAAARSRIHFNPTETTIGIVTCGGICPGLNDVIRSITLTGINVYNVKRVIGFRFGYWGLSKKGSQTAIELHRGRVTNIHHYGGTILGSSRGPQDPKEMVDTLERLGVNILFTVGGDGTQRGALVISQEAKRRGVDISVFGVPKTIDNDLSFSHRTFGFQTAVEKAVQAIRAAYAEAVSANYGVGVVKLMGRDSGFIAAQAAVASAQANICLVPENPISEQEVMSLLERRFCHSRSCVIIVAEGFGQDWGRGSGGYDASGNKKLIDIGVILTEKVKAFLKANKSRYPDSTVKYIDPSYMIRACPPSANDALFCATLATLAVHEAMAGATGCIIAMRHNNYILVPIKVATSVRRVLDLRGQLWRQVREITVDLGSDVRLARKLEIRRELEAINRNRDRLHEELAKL
Procedure, shortened: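 PFK 1.25 nM, F6P 0.5 mM, ATP 0.1 mM, MgCl2 5 mM, 0.1 M TEA pH 8.0, Tween20 0.01%, BSA 0.1%; 45 min RT. ADP-Glo two-step detection, luminescence. qHTS titration; curve fitting with curve-class categorization.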

[2] = qHTS profiling for inhibitors of Plasmodium falciparum proliferation (AID 504749);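 note: 0% = DMSO vehicle and full inhibition = artemisinin control; nearly all actives have a fitted effect of over 60% in size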; settings: P. falciparum in erythrocytes, SYBR Green DNA, 72 h, at 28.7 µM (top of the series)
Procedure, shortened: (§1)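 Fluorescence of SYBR Green-bound parasite DNA, read at 485/535 nm, served as the growth measure. Infected erythrocytes were cultured with compound 72 h; artemisinin (0.29 uM) and DMSO wells defined the normalization range.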

[3] = tested on: 3D7; assay: as above; settings: P. falciparum in erythrocytes, SYBR Green DNA, 72 h; series mostly up to 28.7 µM
Procedure, shortened: as §1

[4] = tested on: ATS189; assay: as above; settings: P. falciparum in erythrocytes, SYBR Green DNA, 72 h; series mostly up to 28.7 µM
Procedure, shortened: as §1

[5] = tested on: ATS95; assay: as above; settings: P. falciparum in erythrocytes, SYBR Green DNA, 72 h; series mostly up to 28.7 µM
Procedure, shortened: as §1

[6] = tested on: C2A; assay: as above; settings: P. falciparum in erythrocytes, SYBR Green DNA, 72 h; series mostly up to 28.7 µM
Procedure, shortened: as §1

[7] = tested on: CP185; assay: as above; settings: P. falciparum in erythrocytes, SYBR Green DNA, 72 h; series mostly up to 28.7 µM
Procedure, shortened: as §1

[8] = tested on: CP191; assay: as above; settings: P. falciparum in erythrocytes, SYBR Green DNA, 72 h; series mostly up to 28.7 µM
Procedure, shortened: as §1

[9] = tested on: CP217; assay: as above; settings: P. falciparum in erythrocytes, SYBR Green DNA, 72 h; series mostly up to 28.7 µM
Procedure, shortened: as §1

[10] = tested on: CP238; assay: as above; settings: P. falciparum in erythrocytes, SYBR Green DNA, 72 h; series mostly up to 28.7 µM
Procedure, shortened: as §1

[11] = tested on: CP250; assay: as above; settings: P. falciparum in erythrocytes, SYBR Green DNA, 72 h; series mostly up to 28.7 µM
Procedure, shortened: as §1

[12] = tested on: CP252; assay: as above; settings: P. falciparum in erythrocytes, SYBR Green DNA, 72 h; series mostly up to 28.7 µM
Procedure, shortened: as §1

[13] = tested on: CP256; assay: as above; settings: P. falciparum in erythrocytes, SYBR Green DNA, 72 h; series mostly up to 28.7 µM
Procedure, shortened: as §1

[14] = tested on: CP262; assay: as above; settings: P. falciparum in erythrocytes, SYBR Green DNA, 72 h; series mostly up to 28.7 µM
Procedure, shortened: as §1

[15] = tested on: CP265; assay: as above; settings: P. falciparum in erythrocytes, SYBR Green DNA, 72 h; series mostly up to 28.7 µM
Procedure, shortened: as §1

[16] = tested on: CP286; assay: as above; settings: P. falciparum in erythrocytes, SYBR Green DNA, 72 h; series mostly up to 28.7 µM
Procedure, shortened: as §1

[17] = tested on: DFO2036; assay: as above; settings: P. falciparum in erythrocytes, SYBR Green DNA, 72 h; series mostly up to 28.7 µM
Procedure, shortened: as §1

[18] = tested on: Dd2; assay: as above; settings: P. falciparum in erythrocytes, SYBR Green DNA, 72 h; series mostly up to 28.7 µM
Procedure, shortened: as §1

[19] = tested on: HB3; assay: as above; settings: P. falciparum in erythrocytes, SYBR Green DNA, 72 h; series mostly up to 28.7 µM
Procedure, shortened: as §1

[20] = tested on: P94_40; assay: as above; settings: P. falciparum in erythrocytes, SYBR Green DNA, 72 h; series mostly up to 28.7 µM
Procedure, shortened: as §1

O=C1NC(=O)C2C3C=CC(C3)C12 (stereo not given)
inactive: Potency [1] | activity, negative = inhibition ([2]; parasite line A) 8.3% | activity, negative = inhibition ([2]; parasite line B) 20.1% | Potency [3] | Potency [4] | Potency [5] | Potency [6] | Potency [7] | Potency [8] | Potency [9] | Potency [10] | Potency [11] | Potency [12] | Potency [13] | Potency [14] | Potency [15] | Potency [16] | Potency [17] | Potency [18] | Potency [19] | Potency [20]

NC(=O)NC(CCC(=O)O)C(=O)O (stereo not given)
inactive: Potency [1] | activity, negative = inhibition ([2]; parasite line A) -0.405% | activity, negative = inhibition ([2]; parasite line B) 3.49% | Potency [3] | Potency [4] | Potency [5] | Potency [6] | Potency [7] | Potency [8] | Potency [9] | Potency [10] | Potency [11] | Potency [12] | Potency [13] | Potency [14] | Potency [15] | Potency [16] | Potency [17] | Potency [18] | Potency [19] | Potency [20]

CC(=O)NC1[C@H]([C@H](O)[C@H](O)CO)OC(C(=O)O)=C[C@H]1N=C(N)N (stereo not given in full)
inactive: Potency [1] | activity, negative = inhibition ([2]; parasite line A) 4.99% | activity, negative = inhibition ([2]; parasite line B) 6.49% | Potency [3] | Potency [4] | Potency [5] | Potency [6] | Potency [7] | Potency [8] | Potency [9] | Potency [10] | Potency [11] | Potency [12] | Potency [13] | Potency [14] | Potency [15] | Potency [16] | Potency [17] | Potency [18] | Potency [19] | Potency [20]

OCCN1CC(O)C(O)C(O)C1CO (stereo not given)
inactive: Potency [1] | activity, negative = inhibition ([2]; parasite line A) 13.3% | activity, negative = inhibition ([2]; parasite line B) 21.3% | Potency [3] | Potency [4] | Potency [5] | Potency [6] | Potency [7] | Potency [8] | Potency [9] | Potency [10] | Potency [11] | Potency [12] | Potency [13] | Potency [14] | Potency [15] | Potency [16] | Potency [17] | Potency [18] | Potency [19] | Potency [20]

O=C(OC[C@@H]1O[C@@](O)(COC(=O)c2cccnc2)[C@H](OC(=O)c2cccnc2)[C@H]1OC(=O)c1cccnc1)c1cccnc1
inactive: Potency [1] | activity, negative = inhibition ([2]; parasite line A) 18.2% | activity, negative = inhibition ([2]; parasite line B) -0.864% | Potency [3] | Potency [4] | Potency [5] | Potency [6] | Potency [7] | Potency [8] | Potency [9] | Potency [10] | Potency [11] | Potency [12] | Potency [13] | Potency [14] | Potency [15] | Potency [16] | Potency [17] | Potency [18] | Potency [19] | Potency [20]
